Values without a mark were called inactive. Active and inactive are the calls of the source.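 Rule for the calls, unless noted: active = mean inhibition above 46.5%, the solvent-only control mean plus 3 SD; inactive = the rest.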
What was measured:
[1] = tested on: transactivating tegument protein VP16 (Human herpesvirus 1); experiment: VP16 transactivation reporter inhibitors, counter-screen for SRC2 inhibitor project, cell-based, luminescence, single concentration (AID 652007; in the data active = inhibition above about 36%); settings: cell-based VP16 transactivation luciferase reporter, at 8.9 µM, active compounds read high
[2] = molecular target: Nuclear receptor coactivator 2 (Homo sapiens) (UniProt Q15596); experiment: SRC2 coactivator transcriptional activity inhibitors, confirmation, cell-based, luminescence, HEK293, triplicate (AID 652008); settings: HEK293 GAL4-SRC2 luciferase reporter, at 8.9 µM, active compounds read high;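 note: 0% = DMSO-treated cells and 100% = Gossypol at 36 µM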
Sequence of Nuclear receptor coactivator 2 (Homo sapiens) (Q15596 whole entry, looked up, the tested form may be a part): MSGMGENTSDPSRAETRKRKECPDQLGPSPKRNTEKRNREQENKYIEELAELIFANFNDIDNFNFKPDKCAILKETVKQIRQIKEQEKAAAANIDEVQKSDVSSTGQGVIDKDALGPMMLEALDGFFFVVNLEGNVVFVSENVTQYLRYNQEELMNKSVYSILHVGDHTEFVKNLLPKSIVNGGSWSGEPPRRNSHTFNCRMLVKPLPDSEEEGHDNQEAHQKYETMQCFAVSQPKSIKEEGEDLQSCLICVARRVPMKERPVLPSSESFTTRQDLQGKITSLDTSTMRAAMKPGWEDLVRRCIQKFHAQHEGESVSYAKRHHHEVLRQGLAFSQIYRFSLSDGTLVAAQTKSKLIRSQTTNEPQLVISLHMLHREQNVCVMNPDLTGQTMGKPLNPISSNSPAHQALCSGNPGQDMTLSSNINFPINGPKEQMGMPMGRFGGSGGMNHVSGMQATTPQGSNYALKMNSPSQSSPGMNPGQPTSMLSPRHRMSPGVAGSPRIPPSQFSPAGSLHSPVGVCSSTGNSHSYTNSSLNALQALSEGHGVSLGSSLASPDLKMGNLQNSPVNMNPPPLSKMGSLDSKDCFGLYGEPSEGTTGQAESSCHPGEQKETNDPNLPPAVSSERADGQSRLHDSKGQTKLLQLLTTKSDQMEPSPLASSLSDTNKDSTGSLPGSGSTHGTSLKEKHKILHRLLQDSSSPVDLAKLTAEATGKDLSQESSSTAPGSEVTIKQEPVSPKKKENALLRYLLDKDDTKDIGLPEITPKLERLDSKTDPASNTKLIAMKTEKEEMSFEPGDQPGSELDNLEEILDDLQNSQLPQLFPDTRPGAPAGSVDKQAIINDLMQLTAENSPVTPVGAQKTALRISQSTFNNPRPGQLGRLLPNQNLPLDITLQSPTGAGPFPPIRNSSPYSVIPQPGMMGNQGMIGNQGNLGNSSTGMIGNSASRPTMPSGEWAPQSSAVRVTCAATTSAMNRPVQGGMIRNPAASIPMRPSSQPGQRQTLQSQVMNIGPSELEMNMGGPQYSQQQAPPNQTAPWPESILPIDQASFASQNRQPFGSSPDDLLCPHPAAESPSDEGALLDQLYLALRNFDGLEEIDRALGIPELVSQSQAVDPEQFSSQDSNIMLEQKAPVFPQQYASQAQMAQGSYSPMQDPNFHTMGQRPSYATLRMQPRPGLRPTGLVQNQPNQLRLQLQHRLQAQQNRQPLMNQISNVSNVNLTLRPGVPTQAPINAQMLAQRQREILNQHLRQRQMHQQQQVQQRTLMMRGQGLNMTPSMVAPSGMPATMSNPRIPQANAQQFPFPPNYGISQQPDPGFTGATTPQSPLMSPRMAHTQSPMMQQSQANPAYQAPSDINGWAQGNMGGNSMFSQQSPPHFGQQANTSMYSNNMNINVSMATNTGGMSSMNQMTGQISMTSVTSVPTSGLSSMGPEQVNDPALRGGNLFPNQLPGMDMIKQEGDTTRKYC

| SMILES | inhibition [1] | inhibition [2] |
| --- | --- | --- |
| CC(=O)Nc1cc(=O)c2cccnc2[nH]1 | -8.33% | -9.24% |
| C[C@H]1CN([C@@H](C)CO)S(=O)(=O)c2ccc(Br)cc2O[C@H]1CN(C)Cc1ccccc1F | 22.8% | 16.8% |
| COc1ccc(C#Cc2ccc3c(c2)[C@H]2[C@H](CCN2S(=O)(=O)c2ccccc2F)[C@H](CO)N3C)cc1 | -5.48% | 8.22% |
| Cc1nn(C)c(Cl)c1NC(=O)OCc1ccc(Cl)cc1Cl | 10.8% | 16.2% |
| Cc1cc(F)ccc1NC(=O)CCc1c(C)nn(-c2ccc(N3CCCCC3)nn2)c1C | -53% | 3.56% |
| Cc1c(NC(=O)COC(=O)C23CC4CC(CC(O)(C4)C2)C3)c(=O)n(-c2ccccc2)n1C | 2.86% | 3.79% |
| Cc1nc2ccccc2c2c1C(=O)N(c1ccc(C(=O)O)cc1)C2=O | -3.24% | -28.2% |
| Cc1c(CCC(=O)N2CCC(C(=O)O)CC2)c(=O)oc2cc3oc4c(c3cc12)CCCC4 | 33.6% | 61% (active) |
| COc1ccc(/C=C2\SC(=S)N(CCCC(=O)NNC(=O)c3ccccc3O)C2=O)cc1 | 89.9% (active) | 93.1% (active) |
| COc1ccc(Nc2nc(C)nc3c2oc2ccccc23)c(OC)c1 | 2.99% | 4.48% |
| CCOc1ccc(-c2cc(CCCC(=O)N3CCN(c4ccc(OC)cc4)CC3)no2)cc1 | 4.64% | 18.6% |
| Cc1nc([N+](=O)[O-])c(C(=O)OCc2ccccc2F)n1C | -22.8% | 1.38% |
| CCOc1ccc(-c2nc(CSCC(=O)N3CCN(c4cccc(OC)c4)CC3)c(C)o2)cc1 | 23.2% | 49.8% (active) |
| COc1cccc(NC(=O)Nc2nnc(CC(=O)NCc3ccccc3)s2)c1 | -17.5% | 24.5% |
| O=C(NC12CC3CC(CC(C3)C1)C2)C1CC(=O)N(c2ccccc2)C1 (stereo not given) | 9.52% | -0.38% |
| COc1cc(C#Cc2c(-c3cncn3C)n(C)c3ccc(-c4ccc(OC)nc4)cc23)cc(OC)c1 | -13.2% | -23.7% |
| COc1cc(NC(=O)c2cccs2)c(C(=O)OCC(=O)c2cc(C)n(-c3ccccc3)c2C)cc1OC | 27.5% | 67% (active) |
| O=S(=O)(Nc1cc(Sc2cccc3cccnc23)c(O)c2ccccc12)c1ccccc1 | 97.2% (active) | 98.7% (active) |
| COc1ccc(C2C(O)C(c3c[nH]c4ccccc34)=NN2C(=O)CCl)cc1 (stereo not given) | 72.7% (active) | 79.9% (active) |
| CCOc1cc(/C=C2/NC(=O)N(Cc3ccccc3F)C2=O)ccc1O | 4.78% | 30.1% |
| COc1cccc(CNC(=O)C2CCN(S(=O)(=O)c3ccc(F)cc3)CC2)c1 | 16.3% | -10.1% |
| Cc1cc2nc(Sc3c([N+](=O)[O-])nc(C)n3Cc3ccccc3)[nH]c2cc1C | 5.05% | 30.7% |
| CC1CN(C(=O)CCC(=O)N2CCN(c3cccc(C(F)(F)F)c3)CC2)c2ccccc2O1 (stereo not given) | 15.6% | 23.5% |
| O=C(Nc1ccc(N2CCOCC2)cc1)c1cnsn1 | -8.19% | 34.3% |

| SMILES | inhibition [1] | inhibition [2] |
| --- | --- | --- |
| COC(=O)c1cc(C(=O)OC)cc(S(=O)(=O)Nc2ccc(Cl)c(N)c2)c1 | -6.46% | -14.7% |
| CCOC(=O)c1ccc(-c2ccc(N3C(c4ccsc4)=Cc4ccc(F)cc4C3c3c[nH]c4ccc(C#N)cc34)cc2)cc1F (stereo not given) | -3.42% | 33.6% |
| COCCn1c(SCC(=O)/C=C2\N(C)c3ccccc3C2(C)C)nnc1-c1ccncc1 | -4.56% | 8% |
| COCc1cc(N2CCN(C(=O)OC(C)(C)C)C[C@H]2C)ccc1N1CCS(=O)(=O)CC1 | 5.52% | 33.9% |
| C=C1C(=O)[C@]23C[C@H]1CCC2[C@]1(C)CCC[C@@](C)(C(=O)O)C1C[C@@H]3O (stereo not given in full) | 4.96% | 6.02% |
| Cc1cc(N/N=C/c2ccc(O)cc2)nc(NS(=O)(=O)c2ccccc2)n1 | -14.1% | 16.5% |
| Cc1ccc(S(=O)(=O)C[C@@H]2OC[C@H](C)N2S(=O)(=O)c2ccc(C)cc2)cc1 | 1.93% | -6.07% |
| CNc1ccccc1C(=O)OC(C)C(=O)Nc1ccc(Cl)cn1 (stereo not given) | -10.2% | 20.9% |
| CCN(CC)S(=O)(=O)c1cccc(C(=O)N/N=C/c2cccc(O)c2O)c1 | -46.8% | -7.21% |
| CCC(=O)Nc1ccc2c(c1)C(=O)N(C)[C@@H]1CC[C@@H](CC(=O)NCc3ccc(OC)cc3)O[C@H]1CO2 | -18.1% | -9.9% |
| O=C(c1cccc2c1-c1ccccc1/C2=N/O)N1CCCCC1 | 0.22% | 30% |
| O=C(COC(=O)c1cccc(F)c1)Nc1cccc(S(=O)(=O)N2CCCCC2)c1 | 1.01% | 2.48% |
| CC(C)OC(=O)c1ccc(NCc2cc(O)ccc2O)cc1 | 51.7% (active) | 54.8% (active) |
| Cc1cc(C(=O)CN2C(=O)C(=O)N(Cc3ccccc3)C2=O)c(C)n1-c1ccc2c(c1)OCCO2 | -14.1% | -36% |
| O=C(O)CCSc1ncnc2sc(-c3ccccc3)cc12 | 67.7% (active) | 88.4% (active) |
| CN1CCN(c2ccc(NC(=O)c3cc(S(N)(=O)=O)ccc3N3CCOCC3)cc2)CC1 | -1.08% | -8.5% |
| Cc1nc2cc(-c3ccccc3)nn2c(C)c1CCC(=O)NCc1ccco1 | -27.7% | 46.5% (active) |
| CC(C)C[C@H]1CN(CCCC[C@H]2CNC(=O)C(=O)N2CCc2ccccc2)C(=O)C(=O)N1CCC1CCCCC1 | 10.7% | -17.3% |
| O=C(c1ccc(NS(=O)(=O)c2cccc(F)c2)cc1)N1CCCCC1 | -7.22% | -9% |
| O=c1[nH]c2ccc(Br)cc2c(=O)o1 | 44.5% (active) | 34.9% |
| COc1ccc(NC(=O)COc2coc(CN3CCN(c4ccccc4)CC3)cc2=O)cc1 | -6.47% | -1.96% |
| Cc1ccc(S(=O)(=O)N2[C@@H](c3ccc4c(c3)OCO4)C(C(=O)O)=C[C@H]2C(C)(C)C)cc1 | -12.9% | 1.95% |
| O=C1N[C@@H](Cc2ccccc2)C(=O)N2[C@H]1CSCCS2(=O)=O | -5.16% | -25.1% |
| COc1cc2ncnc(NCc3ccc4c(c3)OCO4)c2cc1OC | 7.59% | -5.74% |

| SMILES | inhibition [1] | inhibition [2] |
| --- | --- | --- |
| Oc1ccc(N=Nc2ccc3c(c2)OCCO3)c(O)c1 | -71.4% | 35.1% |
| CC(=O)OC1CCC2(C)C(CCC3C4CC=C(C(C)=O)C4(C)OC(=O)CC32)C1 (stereo not given) | 20.8% | 16.1% |
| Nc1ccc2oc(-c3cccc4ccccc34)nc2c1 | 38.3% (active) | 48.8% (active) |
| O=C(Nc1ccc2nc3n(c(=O)c2c1)CCCCC3)c1cc([N+](=O)[O-])ccc1F | 32.1% | 30.4% |
| Cc1csc(NC(=O)CSc2ccc([N+](=O)[O-])cn2)n1 | -0.96% | -30.9% |
| COC(=O)c1nn(-c2ccc3c(c2)CCN3C(C)=O)cc1O | -21.8% | 43.5% |
| COC(=O)c1cnn(-c2ccc(Cl)cc2)c1/C=N/NC(N)=S | 22% | 34.7% |
| O=C(COc1ccc2c(c1)CCC2)Nc1ccccn1 | 2.76% | 41% |
| O=C(N=C1SC2CS(=O)(=O)CC2N1Cc1ccccc1)C1CCCO1 (stereo not given) | -0.59% | -2.87% |
| O=C(Nc1nnc(SCc2ccc(F)cc2)s1)c1cccnc1Cl | -9.69% | -19.9% |
| COc1cc(F)ccc1-c1csc(C(O)c2ccc(F)c(F)c2)n1 (stereo not given) | -3.93% | 10.6% |
| Cc1onc(C(=O)N2CCC(Cc3ccccc3)CC2)c1[N+](=O)[O-] | -1.3% | 5.37% |
| CC(=NCc1ccco1)c1c(C)[nH]n(-c2nc3ccccc3s2)c1=O | -24% | 14.3% |
| COc1cccc(-c2ncn(CCc3ccccc3OC)c2CC(C)C)c1 | -2.53% | 18.6% |
| O=C(NC(=S)Nc1cccc2cc(O)ccc12)c1ccccc1Br | 2.57% | -14.4% |
| O=C(CCCN1C(=O)/C(=C/c2cccs2)SC1=S)Nc1ccccn1 | 12.4% | 10.9% |
| C=C(C)C(=O)OC1(C(F)(F)F)Oc2cc(C)ccc2NC1=O (stereo not given) | -6.48% | 17.5% |
| Cc1ccccc1N(Cc1cc(=O)[nH]c2ccccc12)C(=O)CCl | 44.6% (active) | 76.7% (active) |
| N/C(=N\OC(=O)c1ccc(Cl)cc1Cl)c1ccccn1 | -75.5% | -25.1% |
| CCCSc1ccc2nc(-c3ccccc3)cn2c1 | -24.4% | 58% (active) |
| O=C1C2CCCN2C(=S)N1C1CCCCC1 (stereo not given) | 1.86% | 3.89% |
| CCN1CCCc2cc(CN(CCN3CCOCC3)C(=S)Nc3ccccc3OC)ccc21 | -14.1% | -10.6% |

— PubChem BioAssay
